Data on 27 molecules can be found in PubChem BioAssay (NCI).

About 83,000 compounds went through this panel and 20% of them were active in at least one assay; those are over-represented in the sample as a whole.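 Growth was measured after 48 h exposure to one concentration of compound in 96-well plates. Values under 10 count as active.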 Values without a mark were called inactive. Active and inactive are the calls of the source.

The test system of the experiment is SR leukemia. Briefly: NCI-60 one-dose screen, 48 h (100 = growth as untreated, 0 = no growth, -100 = all killed). The settings on record: 10 µM unless noted.
Regarding `CNC(=O)c1cc(N2CCc3cc(NC(=O)Nc4ccc(N5CCN(C)CC5)c(C(F)(F)F)c4)ccc32)ccn1`, the growth was -12.6% (active).

For the molecule `C=C(C)[C@@H]1CC[C@]2(COCCCNCCCN)CC[C@]3(C)[C@H](CC[C@@H]4[C@@]5(C)CC[C@H](O)C(C)(C)[C@@H]5CC[C@]43C)[C@@H]12`, the growth was -33.1% (active).

On to `CN1CCN(Cc2ccc(NC(=O)c3cncc(C#Cc4cnc5ccc(OCC6COC6)nn45)c3)cc2C(F)(F)F)CC1`, for which the growth was -22.7% (active).

On to `CCN(CC)S(=O)(=O)c1ccc(-c2nc(C(Cl)Cl)nc3cc(-c4ccc(F)cc4)nn23)cc1`, for which the growth is 30.8%.

Consider `O=C(COc1ccc(/C=C2\C(=O)Nc3ccc(F)cc32)cc1)Nc1ccccc1`, for which the growth was 86.1%.

Take `CN1CCN(c2ccc(Nc3nc(NCCCNS(=O)(=O)c4ccc(F)cc4)c4sccc4n3)cc2)CC1`: the growth is 7.3% (active).

For `COc1cccc(N2CCN(C3=C(Cl)C(=O)c4ncccc4C3=O)CC2)c1`, the growth is 4.42% (active).

As for `C#CCOc1cccc(-c2nc(N)nc(Nc3ccccc3SSc3ccccc3Nc3nc(N)nc(-c4cccc(OCC#C)c4)n3)n2)c1`, the growth is -16.2% (active).

With `O=C(CSc1nnc(-c2ccc(Cl)cc2)n1-c1ccccc1)Nc1ccc(Cl)cc1`, the growth is 18.6%.

For the molecule `NC(=O)n1c(=O)n(-c2cccc(C(F)(F)F)c2)c(=O)c2cc(-c3ccc(F)cc3F)ccc21`, the growth was 4.71% (active).

Regarding `C#CCOc1ccc(/C=N/Nc2nc(-c3ccc(OC)cc3)cs2)cc1`, the growth is 47%.

Turning to `O=C(CSc1nnc(-c2ccc(Cl)cc2)n1-c1ccccc1)Nc1ccccc1Cl`, the growth was 20.5%.

`CCOC(=O)c1c(NC(=O)c2cccc(C(F)(F)F)c2)sc2c3c(ccc12)OCN(C)C3`: the growth is -41.7% (active).

Take `CN1CCN(Cc2ccc(NC(=O)c3cncc(C#Cc4cnc5ccc(OCCCS(C)(=O)=O)nn45)c3)cc2C(F)(F)F)CC1`: the growth is 3.03% (active).

Take `CCOC(=O)c1c(NCC(=O)Nc2cccc([N+](=O)[O-])c2)sc(C(C)=O)c1C`: the growth is 0.317% (active).

With `N#Cc1c(-c2cccs2)cc(-c2cnccn2)nc1SCC(=O)N/N=C/c1ccccc1`, the growth is 55.9%.

Turning to `CN1CCN(Cc2ccc(NC(=O)c3cncc(C#Cc4cnc5ccc(O[C@@H]6CCOC6)nn45)c3)cc2C(F)(F)F)CC1`, the growth is -29.7% (active).

Consider `O=C(CCCCCCNC(=O)c1csc(Br)n1)NO`, for which the growth was 23.9%.

On to `O=C(NCCNc1cc(-c2cn(-c3ccccc3)nc2-c2cccc(O)c2)ccn1)Nc1cc(C(F)(F)F)cc(C(F)(F)F)c1`, for which the growth was 81.3%.

For `COC(=O)c1ccc(NC2=C(Cl)C(=O)c3nc(C)ccc3C2=O)cc1`, the growth was 22.3%.

Consider `CCOP(=O)(OCC)OC[C@]12CCC(C)(C)C[C@H]1C1=CC[C@@H]3[C@@]4(C)CC[C@H](OP(=O)(OCC)OCC)C(C)(C)[C@@H]4CC[C@@]3(C)[C@]1(C)CC2`, for which the growth was 35%.

Take `C/C(=N/N)c1nnn(-c2ccc(Br)cc2)c1C`: the growth is 96%.

In the case of `O=C(N/N=C\c1ccc(F)cc1)c1ccc2nc(-c3ccc(Br)cc3)[nH]c2c1`, the growth is 41.3%.

Consider `O=C1Nc2ccc(F)cc2/C1=C\C(=O)c1ccc(NS(=O)(=O)c2ccccc2)cc1`, for which the growth is 9.42% (active).

In the case of `CCCCCc1ccc(S(=O)(=O)Nc2cc(-c3csc(N)n3)ccc2OC)cc1`, the growth was 98.9%.

For the molecule `CN1CCN(c2ccc(Nc3nc(NCCNS(=O)(=O)c4ccc5ccccc5c4)c4sccc4n3)cc2)CC1`, the growth was -21.3% (active).

For the molecule `CCn1c2ccc(/C=N/N(C)S(=O)(=O)CCN(C)C)cc2c2cc(/C=N/N(C)S(=O)(=O)CCN(C)C)ccc21`, the growth was 2.12% (active).
